# Measurements as given in PubChem BioAssay (EPA / NIEHS).
# Several values for one entry are separate records, joined by “and”; a condition that tells them apart may be missing. Equal values may be shown once. Records with an inconclusive call do not appear. Activity calls are given as the source filed them. Rule for the calls, unless noted: active = hit-call score of the fitted dose curve at least 0.9, where 1 is the maximum; inconclusive = response in the unintended direction; inactive = score below 0.9.
# What was measured:
# [1] = molecular target: human Peripheral-type Benzodiazepine Receptor (PBR), TSPO (gene 706) (UniProt P30536); test: NVS_MP_hPBR: NovaScreen (NVS) Membrane Protein Assay for human Peripheral-type Benzodiazepine Receptor (PBR) (AID 2283331);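 note: hits reduce radioligand binding relative to DMSO baseline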
# Sequence of human Peripheral-type Benzodiazepine Receptor (PBR), TSPO (gene 706) (P30536 whole entry, looked up): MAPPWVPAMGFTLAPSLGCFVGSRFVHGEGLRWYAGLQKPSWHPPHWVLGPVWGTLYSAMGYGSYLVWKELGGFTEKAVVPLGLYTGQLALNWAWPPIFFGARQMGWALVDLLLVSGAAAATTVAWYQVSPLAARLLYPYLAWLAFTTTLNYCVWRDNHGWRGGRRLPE
# How it was run: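 Radioligand displacement on human colonic cell membranes, 1 h incubation; bound radioactivity by filtration and scintillation counting. Primary screen in duplicate at 25 uM single concentration, actives followed up in concentration series; loss of binding versus DMSO.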
# [2] = molecular target: rat Peripheral-type Benzodiazepine Receptor (PBR), Tspo (gene 24230) (UniProt P16257); test: NVS_MP_rPBR: NovaScreen (NVS) Membrane Protein Assay for rat Peripheral-type Benzodiazepine Receptor (PBR) (AID 2283335)
# Sequence of rat Peripheral-type Benzodiazepine Receptor (PBR), Tspo (gene 24230) (P16257 whole entry, looked up): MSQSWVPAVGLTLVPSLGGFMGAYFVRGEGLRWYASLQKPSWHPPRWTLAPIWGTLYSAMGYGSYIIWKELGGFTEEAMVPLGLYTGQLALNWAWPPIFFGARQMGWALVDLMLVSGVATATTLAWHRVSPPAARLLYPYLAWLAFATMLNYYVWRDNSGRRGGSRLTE
# How it was run: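 Radioligand displacement, rat kidney membrane prep, 1 h exposure, filter-based scintillation read; DMSO baseline, loss-of-signal scored. Primary screen at 25 uM in duplicate, actives followed up in concentration series.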
# NCBI gene 100848466 = test: NVS_NR_bPR: NovaScreen (NVS) Nuclear Receptor Binding Assay for bovine Progextron Receptor (PR) (AID 2283343);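 for AC50: actives lower bound radioligand signal below DMSO meaning displacement of the label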
# How it was run: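 Bovine uterine membrane preparation; radioligand displacement read by scintillation counting 18 h after dosing. Primary screen single concentration, 25 uM, in duplicate; actives followed up in concentration series. Signal loss versus DMSO baseline.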
# [3] = tested on: guinea pig Histamine Receptor (H2), gene 100729734; test: NVS_GPCR_gH2: NovaScreen (NVS) G Protein-Coupled Receptor Assay for guinea pig Histamine Receptor (H2) (AID 2283342)
# How it was run: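 Radioligand displacement on guinea pig striatal membranes, 1 h after dosing, filter-based scintillation counting; loss of signal versus DMSO. Single-point screen at 25 uM in duplicate, then concentration-response up to 50 uM.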
# [4] = molecular target: Glutamate receptor ionotropic, kainate 1 (Rattus norvegicus) (UniProt P22756); test: NVS_IC_rKAR: NovaScreen (NVS) Ion Channel Assay for rat Kainic Acid Receptors (KAR) (AID 2283334; active = hit-call score of the fitted dose curve at least 0.9, where 1 is the maximum; inactive = score below 0.9)
# Sequence of Glutamate receptor ionotropic, kainate 1 (Rattus norvegicus) (P22756 whole entry, looked up): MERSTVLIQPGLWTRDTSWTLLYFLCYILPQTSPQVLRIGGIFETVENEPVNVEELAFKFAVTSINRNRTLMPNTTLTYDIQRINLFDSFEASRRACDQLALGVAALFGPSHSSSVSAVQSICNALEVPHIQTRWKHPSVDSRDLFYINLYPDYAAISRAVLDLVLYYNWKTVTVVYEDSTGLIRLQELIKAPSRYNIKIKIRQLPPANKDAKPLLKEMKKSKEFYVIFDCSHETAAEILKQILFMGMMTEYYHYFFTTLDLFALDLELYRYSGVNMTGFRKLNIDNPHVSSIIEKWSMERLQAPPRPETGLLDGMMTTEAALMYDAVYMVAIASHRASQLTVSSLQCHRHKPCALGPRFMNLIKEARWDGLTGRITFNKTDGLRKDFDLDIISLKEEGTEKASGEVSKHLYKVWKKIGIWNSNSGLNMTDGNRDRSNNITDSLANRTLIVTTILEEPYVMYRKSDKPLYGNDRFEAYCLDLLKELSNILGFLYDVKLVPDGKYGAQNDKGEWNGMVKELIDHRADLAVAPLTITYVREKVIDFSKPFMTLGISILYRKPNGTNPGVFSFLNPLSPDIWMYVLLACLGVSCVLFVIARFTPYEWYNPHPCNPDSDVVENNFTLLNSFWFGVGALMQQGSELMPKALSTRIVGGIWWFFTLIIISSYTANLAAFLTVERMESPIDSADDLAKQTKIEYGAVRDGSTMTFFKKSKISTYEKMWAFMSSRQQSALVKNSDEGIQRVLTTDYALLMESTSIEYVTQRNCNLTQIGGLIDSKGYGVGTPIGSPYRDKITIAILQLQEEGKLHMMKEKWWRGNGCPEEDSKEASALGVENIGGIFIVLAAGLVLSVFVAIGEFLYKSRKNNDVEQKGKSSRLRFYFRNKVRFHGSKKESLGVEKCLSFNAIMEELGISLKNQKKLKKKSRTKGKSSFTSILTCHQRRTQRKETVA
# How it was run: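 Radioligand displacement binding using rat forebrain membranes, 1 h incubation, filter-based scintillation counting. Screened in duplicate at 25 uM, with actives retested in concentration-response up to 50 uM; fitted against DMSO.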
# [5] = molecular target: bovine Estrogen Receptor (ER), ESR1 (gene 407238) (UniProt P49884); test: NVS_NR_bER: NovaScreen (NVS) Nuclear Receptor Binding Assay for bovine Estrogen Receptor (ER) (AID 2283345);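 note: actives lower the bound radioligand count which means they displace the ER ligand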
# Sequence of bovine Estrogen Receptor (ER), ESR1 (gene 407238) (P49884 whole entry, looked up): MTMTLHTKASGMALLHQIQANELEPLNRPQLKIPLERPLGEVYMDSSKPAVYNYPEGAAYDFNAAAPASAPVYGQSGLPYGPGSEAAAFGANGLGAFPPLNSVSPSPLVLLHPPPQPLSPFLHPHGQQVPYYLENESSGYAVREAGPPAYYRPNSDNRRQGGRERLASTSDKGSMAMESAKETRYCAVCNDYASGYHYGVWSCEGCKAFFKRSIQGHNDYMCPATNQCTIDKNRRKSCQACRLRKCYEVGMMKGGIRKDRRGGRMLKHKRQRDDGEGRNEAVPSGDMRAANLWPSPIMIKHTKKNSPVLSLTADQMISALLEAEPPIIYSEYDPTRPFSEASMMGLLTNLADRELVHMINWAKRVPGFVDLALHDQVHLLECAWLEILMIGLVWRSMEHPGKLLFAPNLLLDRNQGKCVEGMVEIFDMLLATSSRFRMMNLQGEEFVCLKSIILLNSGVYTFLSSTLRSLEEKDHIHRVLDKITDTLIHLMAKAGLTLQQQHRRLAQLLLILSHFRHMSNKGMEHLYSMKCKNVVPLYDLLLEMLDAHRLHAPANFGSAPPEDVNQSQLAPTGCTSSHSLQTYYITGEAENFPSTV
# How it was run: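 Scintillation counting of displaced radioligand gave the readout; bovine uterine membrane extract supplied the receptor. Measured 18 h post-dose, normalized to DMSO baseline. Single 25 uM duplicate screen preceded concentration-response follow-up.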
# [6] = molecular target: human Constitutive Androstane Receptor (CAR), NR1I3 (gene 9970) (UniProt Q14994); test: NVS_NR_hCAR_Antagonist: NovaScreen (NVS) Nuclear Receptor Binding Assay for human Constitutive Androstane Receptor Antagonism (CAR) (AID 2283344)
# Sequence of human Constitutive Androstane Receptor (CAR), NR1I3 (gene 9970) (Q14994 whole entry, looked up): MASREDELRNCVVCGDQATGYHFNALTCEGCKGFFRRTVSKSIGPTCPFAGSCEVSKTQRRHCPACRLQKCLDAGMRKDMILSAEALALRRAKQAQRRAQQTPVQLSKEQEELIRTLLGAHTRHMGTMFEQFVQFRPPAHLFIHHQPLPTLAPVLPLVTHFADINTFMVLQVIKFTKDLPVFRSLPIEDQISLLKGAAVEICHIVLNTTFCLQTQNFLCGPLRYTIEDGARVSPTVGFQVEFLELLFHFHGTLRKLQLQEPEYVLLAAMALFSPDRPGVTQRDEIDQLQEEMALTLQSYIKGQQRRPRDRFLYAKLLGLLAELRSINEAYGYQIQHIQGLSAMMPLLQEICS
# How it was run: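 Cell-free TR-FRET binding read 1 h after dosing, antagonist mode; loss of signal versus DMSO baseline. Primary screen in duplicate at a single 25 uM; actives retested in concentration series.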
# [7] = molecular target: bovine Gamma-Aminobutyric Acid Type A Receptor Agonist (GABAR Agonist), GABRA1 (gene 780973) (UniProt P08219); test: NVS_LGIC_bGABAR_Agonist: NovaScreen (NVS) Ligand-Gated Ion Channel Assay for bovine Gamma-Aminobutyric Acid Type A Receptor Agonist (GABAR Agonist) (AID 2283338)
# Sequence of bovine Gamma-Aminobutyric Acid Type A Receptor Agonist (GABAR Agonist), GABRA1 (gene 780973) (P08219 whole entry, looked up): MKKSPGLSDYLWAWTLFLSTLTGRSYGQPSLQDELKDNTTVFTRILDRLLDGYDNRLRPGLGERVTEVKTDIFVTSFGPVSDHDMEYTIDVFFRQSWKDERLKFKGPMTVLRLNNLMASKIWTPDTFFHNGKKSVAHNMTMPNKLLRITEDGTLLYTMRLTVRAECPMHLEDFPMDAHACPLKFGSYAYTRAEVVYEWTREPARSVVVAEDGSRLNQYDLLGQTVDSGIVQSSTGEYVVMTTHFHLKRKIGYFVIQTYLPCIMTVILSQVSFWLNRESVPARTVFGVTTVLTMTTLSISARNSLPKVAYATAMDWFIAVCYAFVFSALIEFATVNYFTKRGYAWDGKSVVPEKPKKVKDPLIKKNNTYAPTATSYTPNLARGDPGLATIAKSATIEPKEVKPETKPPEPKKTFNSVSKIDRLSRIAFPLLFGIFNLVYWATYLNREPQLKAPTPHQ
# How it was run: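 Radioligand binding to bovine cerebellar membranes in agonist format, read by filter-based scintillation counting after 1 h. Primary screen in duplicate at 25 uM, with actives followed in concentration series. Gain of signal versus DMSO.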
# [8] = molecular target: rat Glycine Receptor, Strychnine-sensitive (GlyRStrySens), Glra1 (gene 25674) (UniProt P07727); test: NVS_LGIC_rGlyRStrySens: NovaScreen (NVS) Ligand-Gated Ion Channel Assay for rat Glycine Receptor, Strychnine-sensitive (GlyRStrySens) (AID 2283341)
# Sequence of rat Glycine Receptor, Strychnine-sensitive (GlyRStrySens), Glra1 (gene 25674) (P07727 whole entry, looked up): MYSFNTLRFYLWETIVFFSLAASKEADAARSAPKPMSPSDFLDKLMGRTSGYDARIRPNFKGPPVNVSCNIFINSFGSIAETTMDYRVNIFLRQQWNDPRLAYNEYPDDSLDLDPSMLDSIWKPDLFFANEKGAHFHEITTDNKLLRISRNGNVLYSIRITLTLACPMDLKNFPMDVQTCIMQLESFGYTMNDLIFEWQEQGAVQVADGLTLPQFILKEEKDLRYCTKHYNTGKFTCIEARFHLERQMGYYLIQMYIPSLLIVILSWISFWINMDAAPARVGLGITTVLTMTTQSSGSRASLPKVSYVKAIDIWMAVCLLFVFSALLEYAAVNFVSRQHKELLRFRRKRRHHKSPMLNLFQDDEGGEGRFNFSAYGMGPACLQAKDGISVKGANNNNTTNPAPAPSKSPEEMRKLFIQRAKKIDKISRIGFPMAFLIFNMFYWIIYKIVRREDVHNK
# How it was run: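 Radioligand displacement on rat spinal cord membranes, 1 hr, filter scintillation read-out. Single-concentration duplicate screen at 25 uM; chemicals meeting threshold (e.g., 30% inhibition) rerun in concentration-response up to 50 uM. Loss of binding fitted versus DMSO.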
structure (smiles),measurement,setting,value
COP(=S)(OC)Oc1nc(Cl)c(Cl)cc1Cl,AC50,[1],17.9 µM (active)
same,AC50,[2],7 µM (active)
same,AC50,NCBI gene 100848466,17.3 µM (active)
CC1COC(Cn2cncn2)(c2ccc(Oc3ccc(Cl)cc3)cc2Cl)O1 (stereo not drawn),outcome,[1],inactive
same,outcome,[2],inactive
same,outcome,[3],inactive
COc1cnc(OC)n2nc(NS(=O)(=O)c3c(OCC(F)F)cccc3C(F)(F)F)nc12,outcome,[4],inactive
same,outcome,[5],inactive
Cc1cc(Cl)ccc1OCC(=O)O,outcome,[5],inactive
COP(N)(=O)SC (stereo not drawn),outcome,[1],inactive
same,outcome,[6],inactive
same,outcome,[5],inactive
C#CCOS(=O)OC1CCCCC1Oc1ccc(C(C)(C)C)cc1 (stereo not drawn),AC50,[1],18.2 µM (active)
same,AC50,[2],14.5 µM (active)
same,outcome,NCBI gene 100848466,inactive
same,outcome,[6],inactive
CS/C(C)=N/OC(=O)N(C)SN(C)C(=O)O/N=C(\C)SC,outcome,[6],inactive
N#CC(CCc1ccc(Cl)cc1)(Cn1cncn1)c1ccccc1 (stereo not drawn),outcome,[3],inactive
CCNc1nc(Cl)nc(NC(C)C)n1,outcome,[7],inactive
O=C(O)COc1nc(Cl)c(Cl)cc1Cl,outcome,[1],inactive
same,AC50,[2],14.6 µM (active)
same,outcome,[6],inactive
COC(=O)N(OC)c1ccccc1COc1ccn(-c2ccc(Cl)cc2)n1,AC50,[1],0.105 µM (active)
same,AC50,[2],0.26 µM (active)
same,outcome,[6],inactive
CCCCNC(=O)n1c(NC(=O)OC)nc2ccccc21,outcome,[8],inactive
COC(=O)c1ccccc1C(=O)OC,outcome,[1],inactive
same,outcome,[3],inactive
same,outcome,NCBI gene 100848466,inactive
same,outcome,[6],inactive
CCCN(CCC)c1c([N+](=O)[O-])cc(S(N)(=O)=O)cc1[N+](=O)[O-],AC50,[6],526 nM (active) and 6.79 µM (active)
same,outcome,[5],inactive
Cc1c(F)c(F)c(COC(=O)C2C(/C=C(\Cl)C(F)(F)F)C2(C)C)c(F)c1F (stereo not drawn),outcome,[8],inactive
same,outcome,[5],inactive
CC(Oc1ccc(Cl)cc1Cl)C(=O)O (stereo not drawn),outcome,[8],inactive
Cc1ccc(-c2c(Cl)nc(C#N)n2S(=O)(=O)N(C)C)cc1,outcome,[1],inactive
same,outcome,[2],inactive
same,outcome,[6],inactive
